Most compounds without a hit are left out; they make up all but 12% or so of the library.
Sfp inh = Sfp phosphopantetheinyl transferase inhibition | Potency, µM, for the others: largest response in the series, negative = inhibition, usual class: inhibitors | Biochemical Sfp PPTase activity, qHTS | 310,000 compounds, 3.5% hits;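 further: the enzyme is Sfp with the accession as filed and its product quenches rhodamine fluorescence; 0% = enzyme reaction without inhibitor and -100% = no enzyme wells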
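Fluorescence-quenching assay: 15 nM Sfp-PPTase preincubated 15 min at room temperature with compound, then 5 uM rhodamine-CoA and 12.5 uM BHQ-2-labelled YbbR peptide added. Fluorescence (ex 525/em 598 nm) read at start and after 30 min; difference gives rate.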
G9a block = inhibitors of human histone lysine methyltransferase G9a; Potency, µM (titrated, usually from 102 µM), inactives show top-dose activity, negative = inhibition, actives largely listed as inhibitors; Q96KQ7; G9a H3K9 monomethylation, AlphaScreen, 2 h; 350,000 compounds, 8.8% hits; further: on the % scale 0 is the no-effect control and ±100 the full control effect; nearly all actives have a fitted effect of over 75% in size
Target sequence (Q96KQ7 913-1193 limits assumed): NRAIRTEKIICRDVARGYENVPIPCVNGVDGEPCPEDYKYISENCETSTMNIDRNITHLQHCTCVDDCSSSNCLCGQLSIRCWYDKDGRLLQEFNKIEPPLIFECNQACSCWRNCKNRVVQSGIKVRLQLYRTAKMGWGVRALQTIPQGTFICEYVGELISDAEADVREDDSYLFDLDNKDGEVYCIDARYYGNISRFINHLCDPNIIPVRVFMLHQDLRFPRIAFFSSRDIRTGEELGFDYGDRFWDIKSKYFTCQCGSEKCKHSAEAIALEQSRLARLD
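G9a (20 nM) preincubated 15 min RT with compounds, then 500 nM biotinylated H3K9 peptide and 20 uM SAM added; 2 h RT reaction. Monomethyl-H3K9 product detected by AlphaScreen with anti-H3K9me1 antibody, streptavidin donor and anti-rabbit IgG acceptor beads.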
BAZ2B inh = blocks human BAZ2B | Potency, µM (doses to about 114 µM), for the others: top-dose activity change, negative = inhibition, usual class: inhibitors | AID 504333 | 360,000 compounds, 4.4% hits | AlphaScreen BAZ2B-H3K14Ac peptide displacement; further: on the % scale 0 is the no-effect control and ±100 the full control effect; nearly all actives have a fitted effect of over 60% in size
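Inhibition is scored as reduced AlphaScreen emission. The BAZ2B/b-H3(5-23)K14Ac complex (50 nM each) in PBS pH 7.4, 0.01% Tween-20 meets compound (up to 110 uM) for 30 min at RT before bead addition.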
HP1b binding inh = blocks HP1-beta chromodomain binding to methylated histone tails | AlphaScreen HP1-beta / biotin-H3K9me3 peptide binding | Potency, µM (titrated, usually from 114 µM), for inactives: top-dose activity change, negative = inhibition, usual class: inhibitors | 390,000 compounds, 0.56% hits; further: nearly all actives have a fitted effect of over 70% in size
Target sequence (P83916 whole entry, looked up): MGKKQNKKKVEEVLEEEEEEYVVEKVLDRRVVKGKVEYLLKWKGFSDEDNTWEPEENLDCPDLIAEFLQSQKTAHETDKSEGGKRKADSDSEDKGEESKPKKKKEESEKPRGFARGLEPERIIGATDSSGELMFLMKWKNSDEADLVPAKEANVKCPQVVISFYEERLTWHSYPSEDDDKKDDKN
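HP1-beta protein (50 nM final) preincubated 30 min at room temperature with biotinylated H3(1-18)K9me3 peptide (50 nM) in PBS pH 7.4, 0.01% Tween-20, then compound added for 30 min. AlphaScreen streptavidin donor/nickel chelate acceptor beads (10 ug/mL final), 30 min dark, luminescence read.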
L3MBTL1 inh = L3MBTL1 (human) inhibition | Q9Y468 | AlphaScreen L3MBTL1–H3K9me1 peptide binding | Potency, µM (titrated, usually from 57.1 µM), without a hit: at the highest dose activity, negative = inhibition, hits mostly inhibitors | 230,000 compounds, 0.66% hits | AID 485360; further: on the % scale 0 is the no-effect control and ±100 the full control effect; nearly all actives have a fitted effect of over 60% in size
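AlphaScreen proximity signal between nickel-chelate acceptor and streptavidin donor beads (final 10 ug/mL) reports binding of 50 nM L3MBTL1 to 75 nM biotin-H3 K9me1 peptide; complex incubated with compounds 30 min at room temperature; cefsulodin titration as control.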
JMJD2A Tudor inh = inhibitors of human JMJD2A Tudor domain | Potency, µM (top dose mostly 114 µM), for inactives: at the top dose activity change, negative = inhibition, actives largely listed as inhibitors | AlphaScreen JMJD2A-Tudor / H3K4me3 peptide binding | O75164 | 390,000 compounds, 4.4% hits; further: on the % scale 0 is the no-effect control and ±100 the full control effect; nearly all actives have a fitted effect of over 50% in size
* = called active by the depositor; u = inconclusive; x = not tested or not shown; [ ] = dose if it differs, or a comment. The call rests on the fitted dose curve; in most records, active means well fitted curve in the direction sought with a large enough effect; inconclusive means small, poorly fitted or top-dose-only effect, or another doubt; inactive means no such curve, though single readings can be large; an effect the other way counts as inactive or inconclusive. Potency means the concentration at half of the fitted maximal effect.

SMILES | Sfp inh | G9a block | BAZ2B inh | HP1b binding inh | L3MBTL1 inh | JMJD2A Tudor inh
O=C(O)C1C2C=CC(O2)C1C(=O)Nc1ccccc1C(F)(F)F (configuration not stated) | 28µM* | 3.2µM* | -6% | 79µM* | x | 79µM*
C=CCN=c1scc(-c2ccco2)n1/N=C/c1ccc(O)c(O)c1O | 7.1µM* | 7.9µM* | 13µM* | 14µM* | 18µM* | 50µM*
Cc1cc2nc3c(=O)n(CCc4ccccc4)c(=O)[nH]c3nc2cc1N | 7.9µM* | -4% | -12% | 14% | x | -19%
Cc1ccccc1C(=O)N1CCC(N2CCN(Cc3ccc(F)cc3)C(=O)C2=O)CC1 | x | 3%[59 µM] | -17% | 25% | x | 3%
COc1ccc(-c2[nH]ncc2N=Nc2cc(C)cc(C)c2)cc1 | 16% | u | u | -17% | -28% | -20%[11.4 µM]
Cn1nccc1NC(=O)c1nccnc1C(=O)O | -22% | 40µM* | u | 22% | 4% | -3%
N#Cc1c(-c2cccc(Br)c2)cc(-c2ccco2)[nH]c1=O | u | 11µM* | 45µM* | -3% | u | u
Nc1cccc2c(O)cccc12 | x | x | x | -5% | x | -29%
CN1CCN(CCCCC(=O)c2ccccc2)CC1 | 8% | u | u | 45% | x | -33%
CCCS(=O)(=O)c1ncc(Cl)c(C(=O)N(Cc2ccccc2)Cc2ccco2)n1 | x | u | -14% | 24% | x | -28%
N#CC(=C=[N-])c1nc2ccccc2nc1-[n+]1cccc(NC(=O)c2ccccc2)c1 | 8.9µM* | -4% | -2% | 26% | 0% | -12%
N#CC1=C(N)C2=C(N3CCCCC3)CCCC2C1(C#N)C#N (configuration not stated) | u | u | 50µM* | 12% | x | -30%
CCc1cccc(NC(=O)CCS(=O)(=O)c2ccc(C)cc2)c1 | x | -28%[59 µM] | 8%[57.1 µM] | 26% | x | -5%
COC(=O)c1cc(NC(=O)c2nn(C)c3c2CSc2ccccc2-3)cc(C(=O)OC)c1 | x | -31%[59 µM] | -1% | 18% | x | -13%
Cc1ccc(S(=O)(=O)N2CCC(C(=O)OCC(=O)NCc3ccco3)CC2)cc1C | x | -18%[59 µM] | -12% | -9% | -8% | -15%
COc1ccc2sc(-c3ccccc3OC)c(C#Cc3cncn3C)c2c1 | x | x | x | 0% | -19% | 40µM*
Cc1cccn2c(=O)c(C(=O)NCc3ccccc3Cl)c(O)nc12 | x | -8%[59 µM] | 2% | 39% | x | -9%
CN(Cc1ccsc1)C(=O)CCc1nnc(CCCc2ccccc2)o1 | 2% | 6% | -14% | 36% | -6% | -5%
O=C([O-])[C@@H]1[O][Sb+]([O][Sb+]2[O][C@H]([C@H](O)CO)[C@H](O)[C@H](C(=O)[O-])[O]2)[O][C@H]([C@H](O)CO)[C@@H]1O | -2% | x | x | x | x | x
CC1CCCN(C(=O)C2CCN(CC(C)c3ccccc3)CC2)C1 (configuration not stated) | 8% | u | -28% | u | 3% | 3.5µM*
O=C(COc1ccc(F)cc1)Nc1ccc(S(=O)(=O)N(Cc2ccccc2)c2ccccc2)cc1 | x | 36%[59 µM] | 11% | 78% | x | -10%
C=CCn1c(SCC(=O)Nc2ccccc2)nnc1-c1cccc(S(=O)(=O)N2CCOCC2)c1 | 13% | -11%[59 µM] | -2% | 22% | 4% | 18%
CC(=O)Nc1ccccc1-c1nc2ccccc2n(CC(=O)c2ccc(Br)cc2)c1=O | x | -11%[59 µM] | -25% | 24% | x | -2%
CCOC(=O)c1ccccc1NC(=O)c1sc2ncn(Cc3cccc(F)c3)c(=O)c2c1C | x | -24%[59 µM] | 3% | 31% | x | 0%
O=c1c(-c2ccccc2)nc2cnc(N3CCNCC3)nc2n1Cc1cccs1 | -3% | -40%[12.7 µM] | x | x | x | x
SMILES | Sfp inh | G9a block | BAZ2B inh | HP1b binding inh | L3MBTL1 inh | JMJD2A Tudor inh
Cc1ccc(-c2csc3nc4c5ccccc5c(NCCCN5CCOCC5)nn4c(=O)c23)cc1 | 6% | x | -5% | x | 21% | x
Oc1ccc(N=Nc2ccc3c(c2)OCCO3)c(O)c1 | 10% | u | u | -35% | x | 40µM*
Cc1ccc(C2C(C(=O)c3ccco3)=C(O)C(=O)N2c2nnc(C)s2)cc1 (configuration not stated) | 89µM* | x | -33% | 17% | -3% | 79µM*
O=c1c2cc(N3CCOCC3)ccc2[nH]c(=S)n1CCN1CCCC1 | -9% | u | 11% | -1% | -10%[11.4 µM] | u
Cc1nonc1NC(=O)CSc1cn[nH]n1 | 8% | 50µM* | -19% | 18% | x | -8%
COc1cccc(CNC(=O)c2ccc3c(c2)nc2n3CCC(C)C2)c1OC (configuration not stated) | x | -5%[59 µM] | -2% | 20%[57 µM] | x | -13%
CCOc1ccccc1CNC(=O)c1ccc(CS(=O)Cc2cccc(Cl)c2)o1 (configuration not stated) | x | -17%[59 µM] | -22% | 22% | x | -15%
COCCn1c(C)cc(C(=O)COC(=O)c2ccc([N+](=O)[O-])o2)c1C | 4% | 79µM* | 45µM* | 4% | -17% | u
Cc1ccc(C2C(=O)N(C3CCCCCC3)CC(=O)N2CCC2=CCCCC2)cc1 (configuration not stated) | x | -7%[59 µM] | 1% | 48% | x | -5%
CCOC(=O)c1cc(NC(=O)c2ccc(C)cc2)c(=O)n2c1oc1ccc(Cl)cc12 | x | 12%[59 µM] | 3% | 82% | x | 6%
O=C(Nc1cccc(-c2nc3ccccc3o2)c1)c1cccc2c(Cl)cccc12 | x | 4%[59 µM] | -19% | 19% | x | -5%
COc1ccc(-n2cc(CNCCc3cnc[nH]3)c(-c3cccc(F)c3)n2)cc1 | 14% | -46% | 50µM* | 2% | u | u
COc1ccc(C(=O)N=c2c(C#N)cc3c(=O)n4cccc(C)c4nc3n2Cc2ccco2)cc1 | 56µM* | -7% | -1% | x | x | x
c1ccc(C(c2cccs2)c2c[nH]c3ccccc23)cc1 (configuration not stated) | x | u | -31% | 15% | x | -26%
Cn1cccc1CC(=O)N/N=C\c1cccs1 | 0% | x | 50µM* | 6% | -28% | -22%
CCOC(=O)C(=Cc1ccc(-n2ccnc2)cc1)C(=O)OCC | -29% | 45µM* | u | 34% | x | -15%
COCCCn1c(=S)[nH]c2ncccc2c1=O | 11% | 45µM* | -30% | 32% | 1% | u
COc1ccc(-n2c(C)c3c(OC)cccc(=O)c3c2C)cc1 | -18% | u | u | -15% | 2% | -33%
CC(C)C(=O)NC(=S)Nc1ccccc1C(=O)NC1CCCCC1 | 5% | 50µM* | -5% | -2% | 14% | -19%
Fc1cc(Br)ccc1Nc1c2c(nc3nc(-c4cccs4)nn13)CCCC2 | x | -4%[59 µM] | 3% | 37%[57 µM] | x | -28%
COc1ccc(C(=S)N2CCOCC2)cc1OC(=O)c1cc(OC)c(OC)c(OC)c1 | 45µM* | 7.9µM* | u | u | x | u

Screens: PubChem, National Center for Advancing Translational Sciences (NCATS)
